We go through 90 compounds from PubChem BioAssay AID743279 (National Center for Advancing Translational Sciences (NCATS), 2014).

The whole screen tested about 360,000 compounds, of which about 17,000 (4.7%) were called active. Not shown: some 5% with an inconclusive outcome. This excerpt belongs to a sample that is enriched for actives. Unmarked numbers belong to inactive results. No stated cut-off is given here; in the data, active means activity change below about -50%; inconclusive means mostly about -30% to -49%; inactive means weaker than that.
On the % scale 0 is the no-effect control and ±100 the full control effect.

A short description of the experiment: qHTS for Inhibitors of Inflammasome Signaling: IL-1-beta AlphaLISA Primary Screen. The note with it: THP-1 LPS/ATP IL-1B secretion, 16 h; at 57.5 µM, active compounds read low. Summed up: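 Secreted IL-1B measured by AlphaLISA bead assay after 16 h compound exposure of THP-1 cells; compounds (final up to 57.5 uM) added 1 h before LPS (250 ng/mL) and ATP (1.25 mM) stimulation; lower signal means less secretion.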
Regarding `COc1ccc(CCNc2cc(N3CCN(C(=O)c4ccccc4OC)CC3)ccc2[N+](=O)[O-])cc1OC`, the activity change is 42.9%.
Next, `CCCCn1c(N)c(N(CCOC)C(=O)CSCC(=O)Nc2cccc(C)c2)c(=O)[nH]c1=O`: 9.86%; `COc1cc(OC)nc(S(C)(=O)=O)n1`: -95.5% (active).
For `O=C(Nc1ccncc1)c1c(F)cccc1F`, the activity change was -66.7% (active).
In the case of `Cc1ccc(S(=O)(=O)N[C@H](CO)C(C)C)cc1` it was -19.8%; in that of `O=C1CCCC2=C1C(c1cccs1)CC(=O)N2c1ccc(F)cc1` (stereo not given), 20.1%.
Next, `CCN(CC)C(=O)c1sc(NC(=O)c2ccco2)c(C#N)c1C`: -26.1%.
In the case of `Cn1nccc1NC(=O)Nc1ccc(OC(F)(F)F)cc1` it was 1.91%; in that of `COc1cc(OC)c(C(=O)NCc2ccc3c(c2)OCO3)cc1OC`, 38%; in that of `COc1ccc(-c2ccc(CN3C(C(C)C)C(=O)N(Cc4cn(CC5CCCCC5)nn4)CCS3(=O)=O)cc2)cn1` (stereo not given), -2.84%.
For `OCC(CO)(CO)NCc1ccc(-c2ccccc2)cc1`, the activity change is 6.61%.
Take `COc1ccccc1/C=N\Nc1cc(C)nc(-n2nc(C)cc2C)n1`: the activity change is -99% (active).
In the case of `O=C1[C@H]2[C@@H](c3ccc(C(F)(F)F)cc3)N[C@]3(CCCN(Cc4ccc(Br)cc4)C3=O)[C@H]2C(=O)N1Cc1ccccc1` it was -13.1%.
Next, `CC1=C(C(=O)N2CCOCC2)CC(CC(=O)NCCN2CCOCC2)C(=O)N1CCC1=CCCCC1` (stereo not given): 11.4%.
Next, `Fc1ccc2[nH]c3c(N4CCSCC4)ncnc3c2c1`: -62% (active); `Cc1cccc(C)c1-n1nnnc1C(CCc1ccccc1)N1CCN(C/C=C/c2ccccc2)CC1` (stereo not given): -7.14%; `COc1ccc(CCNC(=O)COc2cc(C)cc3oc(=O)c(C)c(C)c23)cc1OC`: -1.44%.
On to `Oc1ccc2ccccc2c1N=Nc1nccs1`, for which the activity change is -98.3% (active).
In the case of `CC1(C(=O)NS(=O)(=O)c2ccccc2)CCN1C(=O)C1CCCCC1` (stereo not given) it was 25.7%; in that of `CCCCOC(=O)CCCc1ccc([N+](=O)[O-])cc1[N+](=O)[O-]`, 17.5%.
Next, `CCN1C(=O)[C@H]2[C@@H](c3ccccc3)N[C@]3(CCCN(Cc4ccc(C)cc4)C3=O)[C@H]2C1=O`: -7.34%.
For the compound `CCOc1ccccc1NC(=O)Cn1ncc2ccc([N+](=O)[O-])cc21`, the activity change is 10.8%.
In the case of `O=C(NCCC1=CCCCC1)C1CCN(Cc2cnn(-c3ccccc3)c2-n2cccc2)CC1` it was -64.8% (active); in that of `NC(=O)NC(CC(=O)NNC(=O)c1ccccn1)c1ccc(Cl)cc1` (stereo not given), 99.7%; in that of `Cc1ccccc1NC(=O)CSc1nc2ccc(Nc3nc(N4CCOCC4)nc(N4CCOCC4)n3)cc2s1`, 0%.
Next, `CC1Cc2[nH][nH]c(=O)c2C(C2CC2)O1` (stereo not given): -5%; `CCOc1ccc(CCN2C(=S)N([C@@H](CC(C)C)CN3CCC[C@@H]3CN3C(=S)NC[C@@H]3Cc3ccc(O)cc3)C[C@@H]2Cc2ccc(O)cc2)cc1`: -64.1% (active).
On to `CC1(C)OC(=O)C2=C(C[C@@H](C3CC3)O[C@H]2CCc2cccc(Cl)c2)O1`, for which the activity change was 24.6%.
Next, `O=C(/C=C/c1ccco1)Nc1ccc(Oc2ccccc2)cc1`: -58.1% (active); `C=CCNC(=O)CCCC(=O)NCC=C`: 0%; `CC(OC(=O)CNC(=O)c1ccc(Cl)c([N+](=O)[O-])c1)C(=O)NCc1ccco1` (stereo not given): -52.2% (active).
In the case of `S=c1[nH]nc(-c2cccs2)n1/N=C/c1cccs1` it was 2.13%.
As to `Cc1nc(-c2ccc(Cl)cc2)sc1C(=O)CBr`, the activity change was 0%.
Next, `O=C1NC(Cc2ccccc2)c2nc3ccc(Br)cc3c(=O)n2-c2cc3ccccc3cc21` (stereo not given): -12%; `COc1ccccc1C(=O)Nc1ccc(NC(=O)c2ccco2)c(C)c1`: -55.2% (active); `C=CCOc1c(Br)cc(/C=N\n2nnnc2N)cc1OC`: 0%.
In the case of `COc1ccc(CNC(=O)c2ccc(-c3cccnc3)c3ccoc23)cc1OC` it was -14.6%.
In the case of `C=CCn1c(=N)n(CC(O)COc2ccc(OC)cc2)c2ccccc21` (stereo not given) it was -22.5%; in that of `COc1ccc(NC(=O)CN(C)C(=O)c2cc(C)oc2C)cc1`, 24%.
Take `CO[C@@H]1CN(C)C(=O)c2cc(NC(=O)C3CC3)ccc2OC[C@H](C)N(C(=O)CN2CCOCC2)C[C@@H]1C`: the activity change was 11%.
Regarding `COc1ccc2sc(-c3ccccc3OC)c(-c3ccc(OCCN4CCCC4)cc3)c2c1`, the activity change is -51% (active).
As for `FC(F)(F)Oc1ccccc1C(c1nnnn1C1CCCCC1)N1CCN(C/C=C/c2ccccc2)CC1` (stereo not given), the activity change was -26.5%.
Next, `CC(=O)Nc1ccc(SCC(=O)NC(=O)c2ccc(Cl)cc2)cc1`: -2.04%; `COCOc1cccc(CN2CCC(C)(Oc3ccc(SC)cc3)C2)c1` (stereo not given): -9.11%.
Next, `CCOC(=O)/C(=N\Nc1ccccc1[N+](=O)[O-])c1csc(Nc2ccccc2)n1`: 1.73%.
Consider `OC(CNCc1ccc(Cl)c(Cl)c1)c1ccccc1` (stereo not given), for which the activity change is -69.4% (active).
Take `COCCCNC(=O)c1cccc2c(-c3ccc(O)c(OC)c3)coc12`: the activity change was 2.52%.
Next, `Cc1onc(NC(=O)c2ccc([N+](=O)[O-])o2)c1Br`: -79.8% (active); `C/C(=N/NC(=O)CC(=O)N/N=C(\C)c1ccc([N+](=O)[O-])cc1)c1ccc([N+](=O)[O-])cc1`: 26.9%.
Next, `Cc1nn(-c2ccccc2)c2c1c(C)c(CCC(=O)NCC1CCCO1)c(=O)n2C` (stereo not given): -20.2%; `COc1ccc(-c2oc3ncnc(NCCCO)c3c2-c2ccc(OC)cc2)cc1`: -68.8% (active); `COc1cccc(CC2(CO)CCCN(Cc3ccc(OC(F)F)cc3)C2)c1` (stereo not given): -9.05%.
Next, `CCC(C)c1ccccc1N1CC(C(=O)N2CCN(S(=O)(=O)c3ccc(F)cc3)CC2)CC1=O` (stereo not given): -6.2%; `CN(CCc1ccccc1)C(=O)c1cccc(NC(=O)Cc2cccc(NC(=O)C3CCCN(C(=O)C4CCC4)C3)c2)c1` (stereo not given): -17.1%.
For `CC1=C(C(=O)OCc2ccccc2)C(c2ccc(C(F)(F)F)cc2)NC(=O)N1CCCCCC(=O)O` (stereo not given), the activity change was 5.05%.
As for `CCNC(=O)C1(C)CCCN(Cc2noc(-c3ccccc3OC)n2)C1` (stereo not given), the activity change is -5.34%.
Next, `CCOC(=O)[C@]12CCCC=C1N(Cc1ccc3c(c1)OCO3)C(=O)[C@H](CC(=O)N1CCN(C(=O)c3ccco3)CC1)C2`: -17.6%; `CCOC(=O)C1CCCN(C(=O)C2CCN(S(=O)(=O)c3ccc(Cl)c(C(F)(F)F)c3)CC2)C1` (stereo not given): 16.1%.
In the case of `CCNC(=O)C1(C)CCCN(C(=O)c2c(C)noc2C)C1` (stereo not given) it was 25%; in that of `Cc1cccc(NC(=O)C(C)SCc2ccccc2)c1` (stereo not given), 58.8%.
Next, `CC1CCc2[nH]c3ccc(C(=O)N(C)CC(=O)Nc4cccc(F)c4)cc3c2C1` (stereo not given): -74.7% (active); `COc1cc(NC(=O)C2CCN(c3cnccn3)CC2)cc(OC)c1`: -9.18%.
For `COc1ccc(NS(=O)(=O)c2cccc(C(=O)NCCc3ccc(S(N)(=O)=O)cc3)c2)cc1`, the activity change was 6.56%.
Next, `COc1cc(Br)cc(/C=N/c2ncn[nH]2)c1O`: -55.5% (active).
Next, `COc1cc(/C=C2/C(=O)ON=C2C)ccc1OCc1ccccc1F`: -99.7% (active); `Cc1ccc(SCC(=O)N2CCN(c3ccc(F)cc3)CC2)cc1`: -12.4%.
In the case of `Cc1ccc(-c2noc(CSc3nnc(-c4cccs4)n3C)n2)cc1`, the activity change is 34.2%.
Regarding `O=C(NC1CCCCCC1)c1cccnc1Sc1ccc(Cl)cc1`, the activity change is 1.6%.
In the case of `O=S(=O)(O)c1cc2onnc2c2ccccc12` it was 0%.
Turning to `CN=C1SC(C(=O)O)CC(=O)N1C` (stereo not given), the activity change is 0.415%.
Take `CC1(C(=O)NS(=O)(=O)c2cccc(OC(F)F)c2)CCN1C(=O)COc1ccc(Cl)cc1` (stereo not given): the activity change was 48.6%.
In the case of `CCOC(=O)C1=NN(c2ccc(Cl)cc2)/C(=C/C2=NCCc3cc(OC)c(OC)cc32)S1` it was -28.4%.
Next, `CC(=O)c1cc(CN2CCC(n3nccc3NC(=O)c3ccccc3Cl)CC2)cs1`: -15.4%; `Fc1ccc(Cn2nnnc2C(c2cccs2)N2CCCCCC2)cc1` (stereo not given): -13.3%.
Next, `Cc1ccc(-n2c(SCC(=O)N3c4ccccc4Sc4ccccc43)nnc2-c2ccncc2)cc1`: -10.1%; `Cn1c(=O)c2c(nc(OCc3cccnc3)n2Cc2ccccc2)n(C)c1=O`: -9.43%.
Consider `COc1cccc(-c2cc(NC(C)=O)c3ncc(-c4cccc(C(C)=O)c4)n3c2)c1`, for which the activity change was 7.02%.
In the case of `CCCCOCCCNC(=O)C[C@@H]1C[C@@]2(C(=O)OCC)CCCC=C2N(CCC2=CCCCC2)C1=O` it was -27.8%.
As to `O=C(Nc1ccc(Cl)cc1)c1csc([C@@H]2O[C@H](CO)[C@H](O)[C@H](O)[C@H]2O)n1`, the activity change is 17.3%.
As for `O=S1(=O)CC(N2CCN(Cc3ccccc3F)CC2)CN1Cc1cn(Cc2cccc(C(F)(F)F)c2)nn1` (stereo not given), the activity change is -6.73%.
Next, `Cc1[nH]c(N)nc(=S)c1CCCNc1ccccc1`: 5.82%.
For the compound `COc1ccc(CN2C(=O)C(CC(=O)NCCN3CCOCC3)CC(C(=O)N(C(C)C)C(C)C)=C2C)cc1` (stereo not given), the activity change was 15.9%.
Next, `O=C(Nc1ccccc1F)c1ccccc1-c1ccc(C(F)(F)F)cc1`: 9.12%.
In the case of `O=C(Nc1ccc(C(=O)O)cc1)/C(=C\c1ccccc1)NC(=O)c1ccc(Br)cc1` it was -0.689%.
Next, `COc1ccc(C(=O)C(OP(=O)(OC)OC)c2ccccc2OC)cc1` (stereo not given): 0%.
On to `Cc1ccc(C(=O)Nc2c(C#N)c(C)c(C)n2Cc2ccccc2)cc1`, for which the activity change was -11.6%.
On to `O=C1/C(=C\c2ccc(O)cc2)CCC1CNc1ccc(Cl)cc1` (stereo not given), for which the activity change was -106% (active).
Next, `O=C(Nc1ccccc1)c1ccccc1Br`: 9.09%.
Next, `CC(C)(C)OC(=O)N(Cc1ccccc1)Cc1ccc(OCc2cccc(NC(=O)c3ccccc3)c2)cc1`: 9.51%; `CC(C)CC(=O)Nc1ccc(Cc2ccncc2)cc1`: -7.35%.
